Hit rate of the full screen: of about 310,000 compounds, about 2,200 (0.71%) showed an effect of 50% or more. The effect is printed as a negative number. The sample holds strong results, similar compounds and a random draw of the others, so the mix is not that of the screen.

For this test, the target named is human ether-à-go-go-related gene (hERG) potassium channel (human, UniProt Q12809). The test is described as follows: primary screen, population patch clamp on CHO cells stably expressing hERG; higher = less effect of the substance.
Sequence of human ether-à-go-go-related gene (hERG) potassium channel (Q12809 whole entry, looked up): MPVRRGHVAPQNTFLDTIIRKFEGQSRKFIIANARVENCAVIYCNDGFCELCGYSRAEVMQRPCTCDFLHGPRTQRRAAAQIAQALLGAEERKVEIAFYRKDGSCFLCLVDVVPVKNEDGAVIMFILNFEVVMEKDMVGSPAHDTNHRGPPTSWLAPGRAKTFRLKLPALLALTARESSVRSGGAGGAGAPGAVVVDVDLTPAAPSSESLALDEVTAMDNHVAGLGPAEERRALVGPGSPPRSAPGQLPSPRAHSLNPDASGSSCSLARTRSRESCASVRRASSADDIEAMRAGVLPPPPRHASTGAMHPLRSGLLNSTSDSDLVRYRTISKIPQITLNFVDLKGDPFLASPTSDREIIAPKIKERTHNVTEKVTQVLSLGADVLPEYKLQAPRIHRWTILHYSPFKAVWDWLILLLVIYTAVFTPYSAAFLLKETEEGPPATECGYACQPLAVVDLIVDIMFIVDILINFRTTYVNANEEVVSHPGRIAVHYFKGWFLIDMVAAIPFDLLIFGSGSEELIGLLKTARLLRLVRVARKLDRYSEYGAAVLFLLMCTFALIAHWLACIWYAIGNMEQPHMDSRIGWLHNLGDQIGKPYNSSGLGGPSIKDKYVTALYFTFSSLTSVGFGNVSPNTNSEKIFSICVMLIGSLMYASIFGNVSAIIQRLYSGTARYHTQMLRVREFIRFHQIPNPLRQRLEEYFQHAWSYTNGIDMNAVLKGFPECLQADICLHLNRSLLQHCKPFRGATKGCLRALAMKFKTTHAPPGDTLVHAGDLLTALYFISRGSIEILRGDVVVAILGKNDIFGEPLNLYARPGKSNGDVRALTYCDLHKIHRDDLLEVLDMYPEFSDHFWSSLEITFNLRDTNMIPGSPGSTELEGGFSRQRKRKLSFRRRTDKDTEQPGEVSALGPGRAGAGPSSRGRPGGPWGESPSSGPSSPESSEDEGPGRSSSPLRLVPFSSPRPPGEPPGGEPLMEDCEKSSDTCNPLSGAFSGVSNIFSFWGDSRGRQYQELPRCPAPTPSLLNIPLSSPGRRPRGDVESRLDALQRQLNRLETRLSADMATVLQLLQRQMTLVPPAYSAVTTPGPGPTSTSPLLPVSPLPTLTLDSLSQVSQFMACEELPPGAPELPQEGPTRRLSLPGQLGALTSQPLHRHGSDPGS
As for `CC(=O)Nc1ncc(Cc2cccc(Cl)c2)s1`, the “hERG current change (%, negative = inhibition) at 1uM” value is recorded as 9.23%.

As for `CC(C)CC(=O)Nc1ccc2oc(-c3cccnc3)nc2c1`, the “hERG current change (%, negative = inhibition) at 1uM” value is 15.3%.

Take `COc1ccc(C(=O)OCc2nnc(-c3ccccc3)o2)cc1S(=O)(=O)N1CCOCC1`: the “hERG current change (%, negative = inhibition) at 1uM” value is listed as 4.07%.

For the molecule `CCOC(=O)C1CCN(c2cc(C)nc3ccc(OC)cc23)CC1`, the “hERG current change (%, negative = inhibition) at 1uM” value is -56.1%.

On to `CCn1c(CN2CCN(Cc3ccc(C)cc3)C(CCO)C2)nc2ccccc21` (stereo not shown), for which the “hERG current change (%, negative = inhibition) at 1uM” value is on record as -50.5%.

With `Cc1cccc(C(=O)NC2CC3CCCC(C2)N3S(=O)(=O)c2ccccc2)c1` (stereo not shown), the “hERG current change (%, negative = inhibition) at 1uM” value is given as -63.4%.

As for `Cc1cc(N2CCN(c3ccc([N+](=O)[O-])c4cccnc34)CC2)c2ccccc2n1`, the “hERG current change (%, negative = inhibition) at 1uM” value was -13.9%.

For the molecule `O=c1cc(O)c2c(=O)n(C3CCCCC3)c3ccccc3c2o1`, the “hERG current change (%, negative = inhibition) at 1uM” value is reported as 10.4%.

Turning to `Cc1ccc(NC(=S)NCCN(C2CCCCC2)C2CCCC2)cc1`, the “hERG current change (%, negative = inhibition) at 1uM” value came to -10.5%.

For the molecule `CCCCOC(=O)c1ccc(NC(=O)/C=C/c2cccs2)cc1`, the “hERG current change (%, negative = inhibition) at 1uM” value is 1.76%.

`CN(C)S(=O)(=O)N1CCC(Oc2cccc(C(=O)N3CCSCC3)c2)CC1`: the “hERG current change (%, negative = inhibition) at 1uM” value is 4.68%.

`O=C(O)C1CCC(=O)N1C1c2ccccc2Oc2ccccc21` (stereo not shown): the “hERG current change (%, negative = inhibition) at 1uM” value is 7.76%.

For `COc1cccc(C2CNC3(CCCC(C)C3)c3[nH]c4ccccc4c32)c1OC.Cl` (stereo not shown), the “hERG current change (%, negative = inhibition) at 1uM” value was 8.05%.

Regarding `C/C(=N/NC(=O)c1ccco1)c1cccc(NC(=O)c2ccc(C)o2)c1`, the “hERG current change (%, negative = inhibition) at 1uM” value was -8.71%.

Consider `CC1(C)CC(=O)c2cc(OCC(=O)NCCCN3CCN(c4ccccc4F)CC3)ccc2O1`, for which the “hERG current change (%, negative = inhibition) at 1uM” value worked out at -26%.

For the molecule `O=C(NC1CCCN(c2ccc(C(F)(F)F)cn2)C1)c1ccncc1` (stereo not shown), the “hERG current change (%, negative = inhibition) at 1uM” value is on record as -51.8%.

As to `CCCNC(=O)C1CCN(c2cc(-c3ccccc3)nc3ncnn23)CC1`, the “hERG current change (%, negative = inhibition) at 1uM” value is listed as -65.6%.

With `Cc1ccc(NCc2nnc(SCCN3CCCCC3)n2CC2CCCO2)c(C)c1` (stereo not shown), the “hERG current change (%, negative = inhibition) at 1uM” value came out at -10.7%.

Regarding `Cl.OC(COc1ccc(Cl)cc1)CN1CCC(Cc2ccccc2)CC1` (stereo not shown), the “hERG current change (%, negative = inhibition) at 1uM” value is reported as -89.6%.

For the molecule `CC1CCCCC1NC(=O)Cn1cccc1C(=O)c1ccccc1` (stereo not shown), the “hERG current change (%, negative = inhibition) at 1uM” value stood at 14%.

With `COc1cc(OC)c(NC(=S)NCc2ccc(F)cc2)cc1Cl`, the “hERG current change (%, negative = inhibition) at 1uM” value is listed as 8.5%.

Take `Cl.Clc1ccc(SCCOCCN2CCc3ccccc3C2)cc1`: the “hERG current change (%, negative = inhibition) at 1uM” value is given as 8.68%.

Take `CCc1cccc(CC)c1NC(=O)CN1C2CCCC1CC(NC(=O)Nc1cccc(OC)c1)C2` (stereo not shown): the “hERG current change (%, negative = inhibition) at 1uM” value is listed as 9.12%.

For `O=C(CCN1CCN(c2ccccc2)CC1)Nc1ccccc1F`, the “hERG current change (%, negative = inhibition) at 1uM” value stood at 14.5%.

Turning to `CSc1ccc(NC(=O)NCCCN2CCC(Cc3ccccc3)CC2)cc1`, the “hERG current change (%, negative = inhibition) at 1uM” value is -76%.

On to `CCC(=O)c1ccc(OCC(=O)OCC(=O)NC2CCCC2)cc1`, for which the “hERG current change (%, negative = inhibition) at 1uM” value was 14.5%.

For the molecule `C[C@H]1CN=C(N(C)C)N1CCC1CCCCC1`, the “hERG current change (%, negative = inhibition) at 1uM” value was determined as 13.6%.

Turning to `CCOC(=O)C1(CC2CCCCO2)CCN(Cc2c(C)cc(C)cc2-n2cccn2)CC1` (stereo not shown), the “hERG current change (%, negative = inhibition) at 1uM” value is -84.1%.

Consider `CC(C)CCNC(=O)Cc1csc(-c2ccccc2)n1`, for which the “hERG current change (%, negative = inhibition) at 1uM” value is 6.54%.

On to `CCN1CCN(CCCNC(=O)CCc2nc(-c3ccc(OC)cc3)no2)CC1`, for which the “hERG current change (%, negative = inhibition) at 1uM” value was 6.54%.

Take `COc1ccc(CC(=O)Nc2c(C(=O)N3CCN(c4ccccc4)CC3)oc3ccccc23)cc1OC`: the “hERG current change (%, negative = inhibition) at 1uM” value is -8.82%.

Turning to `Brc1csc(C=Nc2ccc3c(c2)OCCOCCOCCOCCO3)c1`, the “hERG current change (%, negative = inhibition) at 1uM” value is -78.1%.

On to `CCOc1ccc(N2CC(C(=O)Nc3ccccc3N3CCOCC3)CC2=O)cc1` (stereo not shown), for which the “hERG current change (%, negative = inhibition) at 1uM” value is 4.41%.

Turning to `Oc1ccc2ccccc2c1Br`, the “hERG current change (%, negative = inhibition) at 1uM” value was 12.1%.

`CCN(CC(=O)Nc1c(F)cccc1F)C(=O)CSC(=S)N1CCCC1`: the “hERG current change (%, negative = inhibition) at 1uM” value amounted to 6.34%.

On to `CCCCN(C(=O)CSc1nn(-c2ccc(F)cc2)c(=S)s1)c1c(N)n(CCCC)c(=O)[nH]c1=O`, for which the “hERG current change (%, negative = inhibition) at 1uM” value was 8.15%.

With `COc1ccc(-c2cc(-c3cccs3)c(C#N)c(SCC(=O)NCc3ccccc3OC)n2)cc1`, the “hERG current change (%, negative = inhibition) at 1uM” value is -3.19%.

On to `CC1CN(C(=O)COC(=O)COc2ccc(C#N)cc2)CC(C)O1` (stereo not shown), for which the “hERG current change (%, negative = inhibition) at 1uM” value is listed as 11.6%.

For the molecule `N=c1c(S(=O)(=O)c2ccc(F)cc2)cc2c(=O)n3ccccc3nc2n1CC1CCCO1` (stereo not shown), the “hERG current change (%, negative = inhibition) at 1uM” value is -2.33%.

As for `CC(C)Oc1cccc(C(=O)C2CCCN(C(=O)c3cncs3)C2)c1` (stereo not shown), the “hERG current change (%, negative = inhibition) at 1uM” value was found to be 4.28%.

Regarding `COc1ccc(C[C@H]2CN3C(=NC[C@@H]3Cc3ccc(O)cc3)N2C[C@H](C)NC(=O)CCC2CCCCC2)cc1`, the “hERG current change (%, negative = inhibition) at 1uM” value is listed as -14.9%.

Consider `COc1cc(C2CC(=O)Nc3cc(C)c(C)cc32)cc(OC)c1OC` (stereo not shown), for which the “hERG current change (%, negative = inhibition) at 1uM” value is reported as 14.3%.

Take `COc1ccccc1C(=O)Nn1c(C2CCC2)nc2ccccc2c1=O`: the “hERG current change (%, negative = inhibition) at 1uM” value stood at 4.52%.

Values taken from PMC4336329 (PLoS ONE, 2015).
